Hits are enriched below; roughly 11% of the tested compounds scored in any of these assays.
FLuc inh – firefly luciferase inhibition. P08659. 72,000 tested, 2.2% active. purified firefly luciferase, luminescence, 8 min. Potency, µM (series often up to 57.1 µM), for the others: at the top dose activity change, negative = inhibition, most hits filed as inhibitors; further: nearly all actives have a fitted effect of over 40% in size
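Substrate buffer containing 10 uM ATP (pH 7.2 imidazole, Mg2+, KCl, detergent, BSA) is dispensed, compound pinned in, then luciferase/luciferin detector mix added. After 8 min at ambient temperature, light output is measured.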
PK Bst – alters activity of Bacillus stearothermophilus pyruvate kinase; purified pyruvate kinase, luminescence ATP production; ribose 5-phosphate activator present at AC10; 51,000 tested, 1.2% active; AID 361; Potency, µM; in the data active means potency below about 11 µM; inconclusive means mostly about 12 µM to 25 µM;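 the screen sought inhibitors and activators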;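 further: scaled between full activation by ribose 5 phosphate and full inhibition by luteolin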
HADH2 inh – inhibitors of human HADH2 dehydrogenase; Q99714; recombinant HADH2, NADH fluorescence, beta-hydroxybutyryl-CoA; Potency, µM (series often up to 57.1 µM), without a hit: at the highest dose activity change, negative = inhibition, usual class: inhibitors; 73,000 tested, 3.4% active; AID 886; further: nearly all actives have a fitted effect of over 60% in size
Target sequence (Q99714 whole entry, looked up, one chain of several): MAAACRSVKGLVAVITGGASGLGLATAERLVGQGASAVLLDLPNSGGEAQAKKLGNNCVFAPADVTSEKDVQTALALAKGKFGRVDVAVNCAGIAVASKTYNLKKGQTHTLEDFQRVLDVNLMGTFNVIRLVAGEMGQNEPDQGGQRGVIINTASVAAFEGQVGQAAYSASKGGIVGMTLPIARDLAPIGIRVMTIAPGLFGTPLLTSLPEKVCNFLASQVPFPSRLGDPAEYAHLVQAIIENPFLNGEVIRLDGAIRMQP
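His-tagged recombinant enzyme from E. coli, 20 nM, preincubated 15 min RT with compound; reaction started with 1 mM NAD+ and 90 uM beta-hydroxybutyryl-CoA in 100 mM Tris-HCl pH 9.0. NADH fluorescence (ex 360/em 450) read over 4 min; last-minus-first difference.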
ALOX15 inhib – blocks human 15-lipoxygenase activity. P16050. purified 15hLO-1, xylenol orange hydroperoxide absorbance. Potency, µM (highest dose often 57.1 µM), for the others: at the top dose activity change, negative = inhibition, usual class: inhibitors. 74,000 tested, 1.4% active. AID 887; further: nearly all actives have a fitted effect of over 55% in size
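Purified human 15hLO-1 (40 nM) in 25 mM Hepes pH 7.5, 0.01% Triton X-100, preincubated 15 min RT with compound, then 50 uM arachidonic acid for 6 min. Hydroperoxide read by ferrous/xylenol orange, 30 min; 573/405 nm absorbance ratio gave progress.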
ERK AVP block – blocks ERK signaling stimulated by vasopressin. HEK293-V1b, vasopressin-stimulated pERK AlphaScreen. 72,000 tested, 0.99% active. Potency, µM (top dose mostly 57.5 µM), for the others: at the top dose activity, negative = inhibition, actives largely listed as inhibitors; further: nearly all actives have a fitted effect of over 55% in size
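HEK293 cells stably expressing V1b receptor, seeded overnight in 1% FBS, were treated with compounds for 30 min at 37C, then stimulated 5 min with 25 nM vasopressin; phospho-ERK read by AlphaScreen SureFire after lysis.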
HSD17B inhib – inhibitors of human HSD17B10 dehydrogenase | recombinant HSD17B10, NADH fluorescence kinetic | Potency, µM (top dose mostly 57.1 µM), without a hit: at the top dose activity change, negative = inhibition, most hits filed as inhibitors | 75,000 tested, 7.6% active | AID 893;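 further: the protocol describes HADH2 (HSD17B10) and not the HSD17B4 of the title; nearly all actives have a fitted effect of over 70% in size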
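20 nM HADH2, pH 9.0 Tris/Tween; cpd preinc 15 min RT; start w/ 1 mM NAD+ + 90 uM b-hydroxybutyryl-CoA; kinetic fluor ex360/em450 q30s x 4 min; delta last-first.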
The depositor's hits bear a star; i = inactive; ? = inconclusive; . = not tested or not shown; [ ] = another dose, or the depositor's remark. Unless noted, the call rests on the fitted dose curve; in most records, active means well fitted curve in the direction sought with a large enough effect; inconclusive means small, poorly fitted or top-dose-only effect, or another doubt; inactive means no such curve, though single readings can be large; an effect the other way counts as inactive or inconclusive. Unless noted, on the % scale 0 is the no-effect control and ±100 the full control effect; potency means the concentration at half of the fitted maximal effect.

SMILES	FLuc inh	PK Bst	HADH2 inh	ALOX15 inhib	ERK AVP block	HSD17B inhib
Cc1cc(C)c(C)c(S(=O)(=O)Nc2ccccc2C(=O)O)c1C	.	.	?	-5%	.	32µM*
Cc1ccc2nc(-c3cccc(-c4nc5ccc(C)cc5o4)n3)oc2c1	1%	>57	18%	-14%	6%	?
CN1C=CC2=C(C#N)C(N)C(C#N)(C#N)C(c3ccccc3)C2C1 (stereo not given)	-1%	>57	?	?	?	32µM*
Cc1ccsc1C1C(C(=O)O)c2ccccc2C(=O)N1C (stereo not given)	2%	>57	2%	0%	20%	12%
Nn1c(-c2ccco2)n[nH]c1=S	-1%	>57	25µM*	-23%	1%	?
N#Cc1nc(-c2ccc(OCc3ccc(Cl)cc3)cc2)oc1NCCCn1ccnc1	5%	0.33*	-29%	22%	-8%	10µM*
CNC(=O)c1ccc(-c2sc3nc(N4CCOCC4)c4c(c3c2N)CCCC4)o1	4%	.	-11%[11.4 µM]	?	?	2.5µM*
Cn1c2ccccc2c2cc(C(=O)OCC(=O)N3CC(=O)Nc4ccccc43)sc21	-2%	>57	3%	-13%	-9%	25µM*
Cn1c(NCc2ccccc2O)nc2ccccc21	0%	>57	5%	-1%	-25%	6%
COc1cc(OC)cc(C(=O)Nc2ccc(-n3cnnn3)c(C)c2)c1	-22%	>57	7%	-17%	-2%	-22%
O=C(OC1Cc2c(O)cc(O)cc2OC1c1cc(O)c(O)c(O)c1-c1c(C2Oc3cc(O)cc(O)c3CC2O)cc(O)c(O)c1O)c1cc(O)c(O)c(O)c1 (stereo not given)	.	.	.	?	-11%	5µM*
COc1ccc(-c2nc3cnc(N4CCOCC4)nc3n(-c3ccc(OC)cc3)c2=O)cc1	0%[11.4 µM]	.	-7%	16µM*	37%	25µM*
CCC(=O)Nc1ccc2oc(-c3cccc(C)c3)nc2c1	2.5µM*	2.1*	4µM*	-2%	-13%	3.2µM*
COc1ccc(-c2nc3cnc(N4CCNCC4)nc3n(C)c2=O)cc1	-11%[11.4 µM]	.	28%	-2%	16%	25µM*
NC(=O)SCC(=O)Nc1ccc(Cl)c(Cl)c1	-3%	.	?	?	13%	-3%
CCOc1cc(/C=N/NC(=O)c2cc(-c3cccc(OC)c3)n[nH]2)ccc1O	.	.	?	-21%	.	-5%
N#C/C(=C\Nc1ccccn1)C(=O)C1CC1	-1%[11.4 µM]	.	9%[11.4 µM]	-5%[11.4 µM]	-24%[11.5 µM]	4%[11.4 µM]
COc1cccc(OC)c1C(=O)N1CCN(c2ccccn2)CC1	1%	>57	?	-1%	-11%	40µM*
CCCC/C=C/C(NC(=O)c1cccs1)c1ccccc1 (stereo not given)	.	.	-9%	.	19%	-9%
O=c1cc(-c2ccccc2)oc2cc(O)cc(O)c12	13µM*	.	?	-13%[25.6 µM]	?	0%
CCCC(=O)Nc1cccc(NC(=O)c2ccc3c(c2)OCO3)c1	-28%	>57	0%	2%	11%	1%
COc1cccc(-c2nccc(NC3CCNCC3)n2)c1	-2%[2.29 µM]	.	-1%	1%	5%	0%
Cc1ccc(CNC2=NCCCCC2)n1C	-6%	>57	6%	20µM*	-9%	-1%
CC1N/C(=C\C(=O)c2ccccc2)N(O)C1(C)C (stereo not given)	13µM*	i	-15%	-10%	-1%	1%
COc1ccc(-c2noc(-c3ccccc3C(=O)Nc3cccnc3)n2)cc1	?	.	21%	3%	-16%	3%
SMILES	FLuc inh	PK Bst	HADH2 inh	ALOX15 inhib	ERK AVP block	HSD17B inhib
CCc1ccccc1NS(=O)(=O)c1ccc2[nH]cc(C(=O)NCC3CCCO3)c(=O)c2c1 (stereo not given)	0%	>57	-13%	-9%	14%	25µM*
c1ccc2c(c1)nnn1c3ccccc3nc21	13µM*	.	14%	-1%	-19%	1%
COc1ccc(CCn2c(N)c(S(=O)(=O)c3cccs3)c3nc4ccccc4nc32)cc1OC	2%	>57	3%	7%	1%	1%
COc1ccc(-c2nc(C#N)c(NCC3CCCO3)o2)cc1OC (stereo not given)	-26%	.	1%	1%	?	32µM*
Cc1ccc2[nH]c(=O)c(CN(CC3CCCO3)C(=O)c3ccco3)cc2c1 (stereo not given)	0%	>57	3%	10%	-3%	-2%
CN1CCN(C(=O)c2cc3nc(-c4ccccc4)cc(C(F)(F)F)n3n2)CC1	2%	>57	14%	0%	-28%	-9%
CN(C)c1ncc2nc(-c3cccs3)c(=O)n(C[C@H]3CCCO3)c2n1	0%[11.4 µM]	.	5%	-3%	7%	-18%
O=C1C=CC(=Nc2cccc3c(N=C4C=CC(=O)O4)cccc23)O1	-19%[11.4 µM]	.	?	?	19%[11.5 µM]	?
CN(C)CCCCl	.	.	-2%	-9%	6%	7%
Nc1nc2nonc2nc1N1CCCCC1	5%	>57	25µM*	-9%	8%	32µM*
CN1CC[C@@]2(CCN3CCc4c(oc5ccccc45)[C@@H]3C2)N(C)C1=O	-1%	.	8%	-13%	4%	7%
O=C(O)[C@@H]1CS[C@@]2(CCCN(Cc3ccccc3)C2)N1	3%[11.4 µM]	.	?	1%[11.4 µM]	9%[11.5 µM]	1%[11.4 µM]
CC1(C)CC(=O)C(C(c2ccco2)C2C(=O)CC(C)(C)CC2=O)C(=O)C1	-3%	>57	?	0%	0%	25µM*
FC(F)(F)c1nc2nncn2c2c1CCCCC2	3%	>57	-21%	3%	-22%	25µM*
Cc1ccc(CNC(=O)c2cn(C3CCCC3)c(=O)c3c2c2ccccc2n3C)o1	-2%	?	28%	?	?	25µM*
Cc1noc(C)c1-c1cc(Nc2ccc(F)cc2)ncn1	1%[2.29 µM]	.	10%	-3%	18%	-5%
CC1(C)CCC(=O)N[C@H]1CC(=O)C[C@H]1NC(=O)CCC1(C)C	2%[11.4 µM]	.	3%[11.4 µM]	6%[11.4 µM]	-6%[11.5 µM]	5%[11.4 µM]
N[C@H](C(=O)O)c1cc(O)cc(O)c1	1%	.	-14%	?	-9%	?
Cc1ccc(CNc2ccc3c(c2)OCO3)cc1	-9%	>57	16%	-24%	?	-23%
C[C@@](N)(Cc1c[nH]c2ccccc12)C(=O)O	2%[11.4 µM]	.	4%[11.4 µM]	-1%[11.4 µM]	9%[11.5 µM]	6%[11.4 µM]
